Screens: PubChem BioAssay, National Center for Advancing Translational Sciences (NCATS)
An excerpt weighted towards active compounds, which were near 5.9% of everything screened.
KB-V1 cytotox: kills drug-selected multidrug resistant KB-V1 cells; KB-V1 MDR cells viability, CellTiter-Glo, 72 h; 3.4% of 400,000 active; Potency, µM (titrated, usually from 46.1 µM), hits mostly cytotoxic; note: % is set by controls: 0 for no effect and ±100 for the full control effect; nearly all actives have a fitted effect of over 60% in size
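Potencies derive from concentration-effect curves fitted to normalized luminescence (CellTiter-Glo) of KB-V1 cells treated for 72 h at 37 degrees C in phenol-red-free DMEM containing 10% FBS.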
HepG2 tox: counter-screen for TGF-b inhibitors: cytotoxicity in HepG2 cells | HepG2 CAGA-GFP viability, ATP luminescence, 18 h | Potency, µM (top dose mostly 46.1 µM), without a hit: top-dose activity change, negative = cytotoxicity, most hits filed as cytotoxic | 0.76% of 410,000 active | AID 588856
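HepG2 CAGA-GFP cells (1000/well, DMEM with 1% FBS) received compound, then TGF-beta at 500 pg/mL final, and were incubated 18 hours at 37 degrees C. Viability was read by CellTiter-Glo luminescence. Media-only wells were set as complete cell-killing and DMSO as no toxicity.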
KB-3-1 cytotox: kills parental KB-3-1 adenocarcinoma cells | 1.4% of 400,000 active | AID 1347075 | Potency, µM (highest dose often 46.1 µM), most hits filed as cytotoxic | KB-3-1 viability, CellTiter-Glo ATP luminescence, 72 h; note: % is set by controls: 0 for no effect and ±100 for the full control effect; nearly all actives have a fitted effect of over 60% in size
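Here the drug-naive KB-3-1 line serves as comparator for MDR sub-line selectivity; cells received compound titrations, 72 h at 37 °C, then CellTiter-Glo readout.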
S2 tox: reduces viability in counter-screen for ATXN expression inhibitors. S2 cells (HEK-293 line with an ATXN2-luciferase reporter) viability, CellTiter-Fluor protease fluorescence, 24 h. Potency, µM (highest dose often 56.7 µM), usual class: cytotoxic. 0.49% of 400,000 active. AID 651635; note: nearly all actives have a fitted effect of over 40% in size
TGFb SMAD3 inh: inhibitors of TGF-b signaling; HepG2 CAGA-GFP TGF-b/SMAD3 reporter, GFP fluorescence, 18 h; TGF-beta stimulated, 500 pg/mL final; Potency, µM (titrated, usually from 46.1 µM), inactives show at the top dose activity, negative = inhibition, actives largely listed as inhibitors; 1.2% of 410,000 active; AID 588855; note: % is set by controls: 0 for no effect and ±100 for the full control effect; nearly all actives have a fitted effect of over 65% in size
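Cell-based qHTS in HEPG2 carrying a CAGA-GFP Smad reporter; compounds added before 500 pg/mL final TGF-beta, 18 h incubation at 37 degrees C, GFP fluorescence quantified per cell by imaging cytometry.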
ATXN2 expr inh: inhibitors of ATXN2 expression; HEK-293 ATXN2-luciferase reporter, luminescence, 24 h; Potency, µM (top dose mostly 57 µM), inactives show top-dose activity change, negative = inhibition, usual class: inhibitors; 0.72% of 360,000 active; AID 1745845; note: % is set by controls: 0 for no effect and ±100 for the full control effect; nearly all actives have a fitted effect of over 55% in size
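qHTS (up to 57 uM final) was run with 24 h compound exposure of reporter cells at 37 °C. Each well was multiplexed: SteadyGlo luminescence measured ATXN2-luciferase expression after a fluorogenic Gly-Phe-AFC viability readout (25 uM final).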
Starred values were filed as active, the others as inactive; i = inactive; ? = inconclusive; / = no result shown; [ ] = remark or other dose. Calls come from the whole dose curve; as a rule, active = well fitted curve in the direction sought with a large enough effect; inconclusive = small, poorly fitted or top-dose-only effect, or another doubt; inactive = no such curve, though single readings can be large; an effect the other way counts as inactive or inconclusive. Potency is the fitted concentration of half-maximal effect.

SMILES | KB-V1 cytotox | HepG2 tox | KB-3-1 cytotox | S2 tox | TGFb SMAD3 inh | ATXN2 expr inh
O=C(NCCc1ccc(Cl)cc1)c1ccc2c(c1)N(Cc1ccccc1)C(=O)CS2 | / | 0% | / | / | -23% | /
O=C1C=CC2C(c3ccc4c(c3)OCO4)CC1N2Cc1ccccc1 (stereo not given) | ? | 0% | 9.2µM* | i | 5% | -13%
CC(C)CNC(=O)c1c(-c2ccccc2)c(-c2ccccc2)nn(C)c1=O | / | -3% | / | / | 2% | /
COc1ccc2c(=O)c3c(=O)n(Cc4ccco4)c(C(C)C)nc3oc2c1 | 21µM* | -3% | i | i | 17% | -12%
O=C(NC1CCCCCC1)C1c2ccccc2C(=O)N1Cc1cccs1 (stereo not given) | ? | -8% | i | i | 12% | -3%
CCOC(=O)c1nn(-c2ccccc2)c2nc(-c3ccc(OC)cc3)c(C#N)c(=O)n12 | 23µM* | 3% | ? | i | 7% | 3%
COc1ccccc1Nc1ncnc2c1cnn2-c1cccc(C)c1 | i | 2% | i | i | -2% | 31%
CN(C)CCNc1nc2sc3c(c2c(=O)n1CCc1ccccc1)CCCCC3 | 21µM* | -130% | i | / | ? | /
Cc1nn(Cc2ccccc2)c(C)c1NC(=O)c1cccs1 | i | -10% | i | i | 14% | -11%
COc1cccc(C(c2c(NC(=O)c3ccccc3)sc(C)c2C)N2CCN(C)CC2)c1 (stereo not given) | 21µM* | 3% | ? | ? | -11% | -19%
CCSc1nnc(NC(=O)NC(CC)(C(F)(F)F)C(F)(F)F)s1 | i | -86% | ? | ? | 13µM* | ?
C=CCc1cccc(/C=N/NC(=O)C(=O)Nc2ccc(C)cc2)c1O | i | -20% | i | / | 2% | 4%
COc1ccccc1-c1noc(-c2ccco2)n1 | i | -5% | i | i | ? | 48%
COC(=O)c1ccccc1NC(=O)COc1ccccc1C(=O)Nc1ccccc1 | ? | -27% | ? | / | ? | /
C=CCn1c(SCC(=O)Nc2ccc3c(c2)OCCO3)nnc1-c1ccco1 | 9.2µM* | -9% | i | i | 7% | 5%
CCN1CCN(Cc2ccc(NC(=O)c3ccc(C)c(NC(=O)N4CCNC4=O)c3)cc2C(F)(F)F)CC1 | ? | -48% | i | ? | ? | ?
Cc1cc(COc2ccccc2OCc2cc(C)no2)on1 | 12µM* | -1% | i | i | 0% | 2%
CC(C)c1ccc(NC(=O)c2cc(S(=O)(=O)N3CCCCC3)cn2C)cc1 | i | -15% | i | i | 18% | 5%
Cc1ccc(NS(=O)(=O)c2cccc(C(=O)Nc3cc(C)on3)c2)cc1 | 4.6µM* | -32% | i | i | -15% | -13%
CCC1(C2CCN(C(=O)c3cc(F)ccc3F)CC2)NC(=O)N(CCc2scnc2C)C1=O (stereo not given) | / | / | / | i | / | /
COc1ccc(N2CCN(CCCNC(=O)c3ccc4nc(Cc5ccccc5)oc4c3)CC2)cc1 | i | -60% | ? | 10µM* | -16% | 16µM*
C[C@H](NC(c1ccc(F)cc1)c1ccc2cccnc2c1O)c1ccccc1 (stereo not given in full) | i | / | ? | / | / | /
CCOc1cccc2sc(N(CCN(CC)CC)C(=O)c3ccco3)nc12 | i | -37% | i | ? | -9% | -28%
COc1c(C)c2c(c(O)c1CC=C(C)CCC(=O)O)C(=O)OC2 | / | / | / | / | / | 64%
COc1ccc(-c2nn(-c3ccccc3)cc2/C=C/C(=O)OCC(=O)Nc2ccc(C#N)cc2)cc1 | 9.2µM* | -38% | i | i | -6% | -11%
SMILES | KB-V1 cytotox | HepG2 tox | KB-3-1 cytotox | S2 tox | TGFb SMAD3 inh | ATXN2 expr inh
CNC(=O)[C@H](CC1=CN=C2C=CCC=C12)NC(=O)[C@@H](CC(=O)NO)CC(C)C | / | / | / | / | / | 0.017µM*
CCOC(=O)c1c(-c2ccc(C)cc2)csc1NC(=O)c1cc(=O)c2cc(Cl)ccc2o1 | i | 6% | i | i | -1% | 2%
OCCNc1nc(C2CC2)nc2c1nnn2Cc1ccccc1Cl | 6.5µM* | -2% | i | i | -9% | -5%
Cc1ccccc1N=Nc1c(C)[nH]n(-c2ccccc2)c1=O | i | -3% | i | i | 12% | -7%[11.3 µM]
CC(=O)N1CCCc2cc(S(=O)(=O)N(C)CC(=O)Nc3ccc(C(C)C)cc3)ccc21 | i | -36% | i | ? | -8% | -23%
Cc1cc(Cl)cc(Br)c1OCCCN1C(=O)NC(C)(C)C1=O | 18µM* | -16% | ? | i | 1% | 4%
Cc1cc(=O)c2c(C)nn(-c3ccccc3)c2[nH]1 | i | 5.6µM* | i | i | -6% | 10%
CCN(CC)C(=O)c1cnn(-c2ccccc2)c1NC(=O)c1ccco1 | ? | -5% | i | i | 0% | 9%
Cc1ccc(CSc2nccc(-c3c(C)nc4ccccn34)n2)cc1 | 6.5µM* | 1% | 18µM* | ? | 11% | /
Cc1cc(C(=O)NCC2CCC3(CCN(Cc4ccc5ccccc5c4)CC3)O2)n(C)n1 (stereo not given) | / | / | / | i | / | /
CC1Cc2nc(SCC(=O)Nc3ccc(F)cc3)n(C)c(=O)c2S1 (stereo not given) | 4.1µM* | -3% | i | i | -10% | 15%
CCOC(=O)Cc1csc(Nc2c(C)n(C)n(-c3ccccc3)c2=O)n1 | i | -6% | i | i | 25% | -7%
O=C(Nc1ccc(Oc2cccc(C(F)(F)F)c2)nc1)c1ccco1 | i | -22% | i | ? | -3% | -15%
Cc1ccccc1OCC(O)Cn1c(=N)n(CCN2CCOCC2)c2ccccc21 (stereo not given) | i | -31% | i | i | 17% | -17%
Cc1ccc2c(c1)N(S(=O)(=O)c1cc(-c3onc(C)c3C)ccc1C)CCO2 | ? | -13% | 23µM* | i | ? | ?
CC1(NC(=O)CC(c2ccccc2)(c2ccccc2)c2ccccc2)CCN(CCCc2ccccc2)C1=O (stereo not given) | i | -21% | i | ? | 8.9µM* | -13%
CC(=O)Nc1ccc(SCC(=O)Nc2ccc3c(c2)OCCO3)cc1 | i | 3.5µM* | i | i | 4% | 2%
O=C(COc1ccc(S(=O)(=O)NC2CCCCC2)cc1Cl)N1CCN(c2ccccc2)CC1 | 5.8µM* | -16% | i | ? | -21% | -35%
O=c1c(-c2ccc(O)cc2)coc2cc(OC3O[C@H](CO)[C@H](O)[C@H](O)[C@H]3O)cc(O)c12 (stereo not given in full) | / | / | / | / | / | 290%
